Among the data in PubChem BioAssay (EPA / NIEHS) are outcome and AC50 values, retold here.

Active and inactive are the calls of the source. How the source made its calls: active means hit-call score of the fitted dose curve at least 0.9, where 1 is the maximum; inactive means score below 0.9.

A short description of experiment [1]: ATG_M_32_CIS: Attagene CIS-FACTORIAL HepG2 Assay for M32 Transcription Factor (Internal Marker) (AID 2282949).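 Further: background control marker of the multiplexed CIS panel rather than a real target.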 As to conditions: HepG2 Attagene cis-factorial M32 reporter, mRNA; actives raise or lower the signal. The procedure, abridged: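 Using DMSO as baseline, bidirectional curve fits were applied to reporter mRNA signals. These came from transiently transfected HepG2 cells exposed for 24 h, with RNA analysed by RT-PCR, FAM primer extension, HpaI digestion and CE.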

The nature of experiment [2]: ATG_M_06_CIS: Attagene CIS-FACTORIAL HepG2 Assay for M06 Transcription Factor (Internal Marker) (AID 2282950). Conditions: HepG2 Attagene CIS-FACTORIAL M06 internal marker reporter; actives raise or lower the signal. The procedure, abridged: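 Serves as a background control readout. Transfected HepG2 exposed to compounds for 24 h, then reporter transcripts quantified by fluorescent RT-PCR and capillary electrophoresis. Both directions fitted against DMSO baseline.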

The target in experiment [3] is Hypoxia-inducible factor 1-alpha (Homo sapiens) (UniProt Q16665). Description: ATG_HIF1a_CIS: Attagene CIS-FACTORIAL HepG2 Assay for human Hypoxia Inducible Factor 1 (HIF1A) (AID 2282951). Conditions: HepG2 Attagene cis-factorial HIF1a reporter transcription; actives raise or lower the signal. An outline of the steps:
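Measures endogenous transcription-factor activity through cis-regulated reporter mRNA in HepG2. Cells dosed 24 h; transcripts quantified by RT-PCR with 6-FAM-labelled products separated by capillary electrophoresis; DMSO serves as negative control.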

The target of experiment [4] is Hepatocyte nuclear factor 6 (Homo sapiens) (UniProt Q9UBC0). Description: ATG_HNF6_CIS: Attagene CIS-FACTORIAL HepG2 Assay for human Hepatocyte Nuclear Factor 6 (HNF6) (AID 2282952). Conditions: HepG2 Attagene cis-factorial HNF6 reporter transcription; actives raise or lower the signal. The procedure, abridged: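 Endogenous transcription factor activity in human HepG2 liver cells was captured through cis-regulated reporter constructs. After 24 h treatment, reporter mRNA was measured by RT-PCR with capillary electrophoresis, and activity was fitted in both directions relative to DMSO.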
Chain of Hepatocyte nuclear factor 6 (Homo sapiens) (Q9UBC0 whole entry, looked up): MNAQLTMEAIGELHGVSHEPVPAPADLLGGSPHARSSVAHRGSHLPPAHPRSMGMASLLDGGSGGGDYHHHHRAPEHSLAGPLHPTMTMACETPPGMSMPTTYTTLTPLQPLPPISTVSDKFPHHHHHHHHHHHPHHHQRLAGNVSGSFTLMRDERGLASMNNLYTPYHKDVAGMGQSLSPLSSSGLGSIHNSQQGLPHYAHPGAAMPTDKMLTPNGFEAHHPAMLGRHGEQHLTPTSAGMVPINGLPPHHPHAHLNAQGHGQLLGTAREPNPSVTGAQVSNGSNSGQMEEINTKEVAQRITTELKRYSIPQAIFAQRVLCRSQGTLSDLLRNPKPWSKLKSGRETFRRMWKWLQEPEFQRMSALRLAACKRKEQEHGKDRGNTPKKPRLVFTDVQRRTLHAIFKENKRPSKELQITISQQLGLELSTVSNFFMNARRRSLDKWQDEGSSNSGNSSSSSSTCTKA

In experiment [5] the target is Heat shock factor protein 1 (Homo sapiens) (UniProt Q00613). Description: ATG_HSE_CIS: Attagene CIS-FACTORIAL HepG2 Assay for human Heat Shock Transcription Factor 1 (HSE) (AID 2282953). Conditions: HepG2 HSE cis-reporter, Attagene RNA transcription; actives raise or lower the signal. The procedure, abridged: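 Endogenous transcription factor activity in transiently transfected HepG2, read as reporter mRNA by RT-PCR with fluorescent capillary electrophoresis after 24 h. Gain or loss of signal fitted versus DMSO baseline.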
Chain of Heat shock factor protein 1 (Homo sapiens) (Q00613 whole entry, looked up): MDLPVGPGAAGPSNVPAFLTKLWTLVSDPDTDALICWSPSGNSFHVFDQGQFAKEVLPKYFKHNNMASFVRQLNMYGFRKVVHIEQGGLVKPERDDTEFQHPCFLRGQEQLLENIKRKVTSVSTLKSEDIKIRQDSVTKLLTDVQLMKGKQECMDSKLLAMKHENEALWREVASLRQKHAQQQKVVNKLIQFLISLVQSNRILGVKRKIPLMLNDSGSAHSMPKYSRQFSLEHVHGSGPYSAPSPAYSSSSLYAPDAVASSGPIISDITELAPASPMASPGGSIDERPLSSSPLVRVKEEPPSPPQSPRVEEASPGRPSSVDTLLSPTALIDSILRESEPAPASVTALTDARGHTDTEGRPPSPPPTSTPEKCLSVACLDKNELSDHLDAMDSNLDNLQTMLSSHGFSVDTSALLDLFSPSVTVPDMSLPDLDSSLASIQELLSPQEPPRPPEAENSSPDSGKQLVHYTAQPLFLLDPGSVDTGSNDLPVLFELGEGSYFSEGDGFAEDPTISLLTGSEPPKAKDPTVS

A short description of experiment [6]: ATG_MRE_CIS: Attagene CIS-FACTORIAL HepG2 Assay for human Metal Responsive Element (MRE) (AID 2282954). As to conditions: HepG2 MRE cis-reporter transcription, Attagene multiplex; actives raise or lower the signal. The procedure, abridged:
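RT-PCR/capillary electrophoresis readout of reporter mRNA, 24 h post-dosing, in HepG2 cells transfected with multiplexed cis-regulated reporter constructs. Gain or loss of signal fitted bidirectionally against DMSO baseline.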

A short description of experiment [7]: ATG_PXRE_CIS: Attagene CIS-FACTORIAL HepG2 Assay for human Pregnane X Receptor Element (PXRE) (AID 2282957). As to conditions: HepG2 Attagene CIS-FACTORIAL PXRE reporter, mRNA; actives raise or lower the signal. The procedure, abridged: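 Endogenous transcription factor activity in HepG2 was gauged through induction of reporter mRNA driven by a cis-regulating promoter element, sampled 24 h post-treatment. Activity was fitted in both directions against DMSO negative control.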

Experiment [8] can be described thus: ATG_RORE_CIS: Attagene CIS-FACTORIAL HepG2 Assay for human RAR-related Orphan Receptor Element (RORE) (AID 2282959). Conditions: HepG2 Attagene cis-factorial RORE reporter, mRNA; actives raise or lower the signal. An outline of the steps:
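Cells were HepG2 carrying transfected cis-regulated reporter constructs, dosed for 24 hours. Total RNA was reverse-transcribed and reporter cDNA amplified, fluorescently labeled and sized by capillary electrophoresis. Activity was fitted bidirectionally relative to DMSO.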

Experiment [9] is described as follows: ATG_Sox_CIS: Attagene CIS-FACTORIAL HepG2 Assay for human SRY-box transcription factor (SOX) (AID 2282960). Conditions: HepG2 Attagene cis-factorial SOX reporter, mRNA; actives raise or lower the signal. An outline of the steps: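 Transient MRTU transfection of HepG2; 24 h compound incubation; TriZol RNA, oligo(dT) RT, PCR, 6-FAM primer extension, HpaI cut, CE. Bidirectional fit, DMSO = baseline.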

Experiment [10] has as its target Transcription factor Sp1 (Homo sapiens) (UniProt P08047). Description: ATG_Sp1_CIS: Attagene CIS-FACTORIAL HepG2 Assay for human Specificity Protein 1 (Sp1) (AID 2282961). Conditions: HepG2 Sp1 cis-reporter transcription, actives raise or lower the signal. An outline of the steps:
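Endogenous Sp1 activity was gauged in human liver HepG2 cells bearing transfected reporter units under a cis-regulating promoter. After 24 h dosing, reporter mRNA was quantified by RT-PCR with capillary electrophoresis, and activity fitted bidirectionally versus DMSO.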

Experiment [11] has as its target Signal transducer and activator of transcription 3 (Homo sapiens) (UniProt P40763). Description: ATG_STAT3_CIS: Attagene CIS-FACTORIAL HepG2 Assay for human Signal Transducer and Activator of Transcription 3 (STAT3) (AID 2282963). Conditions: HepG2, Attagene cis-factorial STAT3 reporter transcription; actives raise or lower the signal. The procedure, abridged:
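Readout: fluorescent reporter mRNA fragments resolved by capillary electrophoresis. Setup: HepG2 transfected with MRTUs reporting endogenous transcription-factor activity, dosed 24 h. Gain or loss of signal fitted bidirectionally against DMSO control.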

Experiment [12] is described as follows: ATG_TA_CIS: Attagene CIS-FACTORIAL HepG2 Assay for human TA Basal Promoter (AID 2282964). As to conditions: HepG2 Attagene CIS-factorial TA basal promoter reporter; actives raise or lower the signal. The procedure, abridged:
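Background-control readout: TA basal promoter reporter mRNA, fitted in both directions relative to DMSO. Measured by RT-PCR and capillary electrophoresis 24 hours after treating HepG2 human liver cells transiently carrying multiplexed cis-regulated reporter constructs.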

Experiment [13] is described as follows: ATG_TCF_b_cat_CIS: Attagene CIS-FACTORIAL HepG2 Assay for human T-Cell-Factor with beta-catenin (TCF/b-cat) (AID 2282965). Conditions: HepG2 TCF/beta-catenin cis-reporter transcription, actives raise or lower the signal. The procedure, abridged: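 Cells of the HepG2 line carry transiently transfected reporter units whose promoters respond to endogenous factors. Twenty-four hours post-dosing, reporter mRNA induction is measured by fluorescent RT-PCR and capillary electrophoresis, with DMSO as baseline.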

Experiment [14] is described as follows: ATG_TAL_CIS: Attagene CIS-FACTORIAL HepG2 Assay for human TAL Basal Promoter (AID 2282966).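 Further: background control endpoint measuring basal TAL promoter reporter mRNA not a specific factor.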 Conditions: HepG2 Attagene cis-factorial TAL promoter reporter; actives raise or lower the signal. An outline of the steps:
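Endogenous transcription-factor activity is sensed in HepG2 cells through transfected cis-promoter reporter constructs. After 24 h dosing, reporter transcripts are quantified by RT-PCR and capillary electrophoresis. Gain or loss of signal is fitted relative to DMSO.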

Experiment [15] can be described thus: ATG_VDRE_CIS: Attagene CIS-FACTORIAL HepG2 Assay for human Vitamin D Receptor Element (VDRE) (AID 2282968). Conditions: HepG2 VDRE cis-reporter transcription, actives raise or lower the signal. The procedure, abridged:
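Transient MRTU transfection of HepG2, 24 h compound exposure. Readout: reporter transcripts via RT-PCR and capillary electrophoresis, fluorescence. Bidirectional fit vs DMSO.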

Experiment [16] is described as follows: ATG_SREBP_CIS: Attagene CIS-FACTORIAL HepG2 Assay for human Sterol Regulatory Element Binding (SREBP) (AID 2282962). As to conditions: HepG2 Attagene cis-factorial SREBP reporter, mRNA; actives raise or lower the signal. An outline of the steps:
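Endogenous SREBP activity read as cis-element-driven reporter transcript in transiently transfected HepG2, 24 h post-dosing; quantified via RT-PCR plus capillary electrophoresis of fluorescent fragments. Gain or loss of signal fitted relative to DMSO baseline.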

Experiment [17] deals with Paired box protein Pax-6 (Homo sapiens) (UniProt P26367). Description: ATG_Pax6_CIS: Attagene CIS-FACTORIAL HepG2 Assay for human Paired Box 6 (PAX6) (AID 2282956). Conditions: HepG2 CIS-FACTORIAL PAX6 reporter transcription, RNA readout; actives raise or lower the signal. An outline of the steps:
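Read-out is reporter transcript level, measured by RT-PCR with fluorescent primer extension and capillary electrophoresis after 24 h dosing of transfected HepG2 cells. Activity in either direction fitted relative to DMSO control.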

Experiment [18] can be described thus: ATG_PPRE_CIS: Attagene CIS-FACTORIAL HepG2 Assay for human Peroxisome Proliferator-activated Response Element (PPRE) (AID 2282958). As to conditions: HepG2 PPRE cis-element reporter, Attagene transcription factor profiling; actives raise or lower the signal. An outline of the steps: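 Cells are first transfected transiently with the multiplexed reporter library, then dosed for 24 h. Total RNA is reverse-transcribed, amplified, fluorescently end-labeled and HpaI-cut before capillary electrophoresis; activity is fitted bidirectionally against DMSO controls.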

Experiment [19] in a line: ATG_TGFb_CIS: Attagene CIS-FACTORIAL HepG2 Assay for human Transforming Growth Factor (TGF) (AID 2282967). As to conditions: HepG2 Attagene CIS TGFb reporter, mRNA transcription; actives raise or lower the signal. An outline of the steps:
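Endogenous TGFB1-linked transcription factor activity read as reporter mRNA via RT-PCR and capillary electrophoresis, 24 h after dosing transiently transfected HepG2 cells. Gain or loss of signal fitted relative to DMSO.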

Chain of Hypoxia-inducible factor 1-alpha (Homo sapiens) (Q16665 whole entry, looked up): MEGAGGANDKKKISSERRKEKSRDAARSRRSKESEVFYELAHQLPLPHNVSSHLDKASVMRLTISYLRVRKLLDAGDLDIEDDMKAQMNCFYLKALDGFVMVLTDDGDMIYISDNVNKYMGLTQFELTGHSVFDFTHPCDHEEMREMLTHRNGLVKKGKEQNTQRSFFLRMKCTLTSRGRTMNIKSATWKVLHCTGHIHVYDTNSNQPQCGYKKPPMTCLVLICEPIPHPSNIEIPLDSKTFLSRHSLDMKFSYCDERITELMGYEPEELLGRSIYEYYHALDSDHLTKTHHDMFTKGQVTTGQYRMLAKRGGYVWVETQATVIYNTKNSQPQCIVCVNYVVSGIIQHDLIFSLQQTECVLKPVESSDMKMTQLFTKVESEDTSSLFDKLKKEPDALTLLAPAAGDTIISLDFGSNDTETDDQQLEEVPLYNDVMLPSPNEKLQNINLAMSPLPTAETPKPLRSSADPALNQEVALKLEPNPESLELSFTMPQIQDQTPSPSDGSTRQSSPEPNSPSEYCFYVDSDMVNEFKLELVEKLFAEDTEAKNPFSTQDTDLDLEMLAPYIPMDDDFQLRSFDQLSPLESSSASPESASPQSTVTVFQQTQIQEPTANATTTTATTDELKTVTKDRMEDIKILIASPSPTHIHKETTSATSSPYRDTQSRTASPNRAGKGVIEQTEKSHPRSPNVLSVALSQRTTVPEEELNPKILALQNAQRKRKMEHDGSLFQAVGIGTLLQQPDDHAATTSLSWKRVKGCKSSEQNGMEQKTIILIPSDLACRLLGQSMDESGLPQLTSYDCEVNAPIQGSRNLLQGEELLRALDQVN
Chain of Paired box protein Pax-6 (Homo sapiens) (P26367 whole entry, looked up): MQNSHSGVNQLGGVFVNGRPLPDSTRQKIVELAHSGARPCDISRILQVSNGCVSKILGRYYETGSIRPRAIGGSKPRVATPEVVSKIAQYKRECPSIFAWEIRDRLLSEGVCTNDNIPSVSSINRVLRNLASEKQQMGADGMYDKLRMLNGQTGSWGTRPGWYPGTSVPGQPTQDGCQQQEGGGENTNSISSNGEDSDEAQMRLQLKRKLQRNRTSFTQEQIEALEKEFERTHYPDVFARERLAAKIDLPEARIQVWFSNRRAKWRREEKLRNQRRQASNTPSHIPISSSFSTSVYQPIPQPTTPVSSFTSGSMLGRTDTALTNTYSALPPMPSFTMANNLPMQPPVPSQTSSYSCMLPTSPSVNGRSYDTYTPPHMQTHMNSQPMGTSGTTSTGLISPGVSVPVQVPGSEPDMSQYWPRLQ
Chain of Signal transducer and activator of transcription 3 (Homo sapiens) (P40763 whole entry, looked up, the tested form may be a part): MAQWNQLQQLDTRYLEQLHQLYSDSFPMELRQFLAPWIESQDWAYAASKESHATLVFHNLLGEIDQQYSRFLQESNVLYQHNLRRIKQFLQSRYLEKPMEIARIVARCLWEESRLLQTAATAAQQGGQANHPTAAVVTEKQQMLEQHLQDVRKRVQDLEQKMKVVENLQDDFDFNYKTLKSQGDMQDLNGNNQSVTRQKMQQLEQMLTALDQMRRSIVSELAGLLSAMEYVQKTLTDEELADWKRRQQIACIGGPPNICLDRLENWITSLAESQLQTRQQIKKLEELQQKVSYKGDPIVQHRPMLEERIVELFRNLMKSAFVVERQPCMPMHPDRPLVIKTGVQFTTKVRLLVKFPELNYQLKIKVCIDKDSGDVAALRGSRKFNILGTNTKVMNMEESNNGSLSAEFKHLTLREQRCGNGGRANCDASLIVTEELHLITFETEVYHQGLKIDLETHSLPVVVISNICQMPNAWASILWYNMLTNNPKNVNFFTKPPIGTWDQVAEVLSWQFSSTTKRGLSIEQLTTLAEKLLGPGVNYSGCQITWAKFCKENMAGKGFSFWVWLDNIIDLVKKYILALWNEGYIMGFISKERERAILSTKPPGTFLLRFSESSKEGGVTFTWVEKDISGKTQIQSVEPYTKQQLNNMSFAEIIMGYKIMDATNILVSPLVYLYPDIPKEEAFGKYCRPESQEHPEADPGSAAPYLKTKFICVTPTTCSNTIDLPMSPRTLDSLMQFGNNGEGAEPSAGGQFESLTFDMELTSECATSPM
Chain of Transcription factor Sp1 (Homo sapiens) (P08047 whole entry, looked up): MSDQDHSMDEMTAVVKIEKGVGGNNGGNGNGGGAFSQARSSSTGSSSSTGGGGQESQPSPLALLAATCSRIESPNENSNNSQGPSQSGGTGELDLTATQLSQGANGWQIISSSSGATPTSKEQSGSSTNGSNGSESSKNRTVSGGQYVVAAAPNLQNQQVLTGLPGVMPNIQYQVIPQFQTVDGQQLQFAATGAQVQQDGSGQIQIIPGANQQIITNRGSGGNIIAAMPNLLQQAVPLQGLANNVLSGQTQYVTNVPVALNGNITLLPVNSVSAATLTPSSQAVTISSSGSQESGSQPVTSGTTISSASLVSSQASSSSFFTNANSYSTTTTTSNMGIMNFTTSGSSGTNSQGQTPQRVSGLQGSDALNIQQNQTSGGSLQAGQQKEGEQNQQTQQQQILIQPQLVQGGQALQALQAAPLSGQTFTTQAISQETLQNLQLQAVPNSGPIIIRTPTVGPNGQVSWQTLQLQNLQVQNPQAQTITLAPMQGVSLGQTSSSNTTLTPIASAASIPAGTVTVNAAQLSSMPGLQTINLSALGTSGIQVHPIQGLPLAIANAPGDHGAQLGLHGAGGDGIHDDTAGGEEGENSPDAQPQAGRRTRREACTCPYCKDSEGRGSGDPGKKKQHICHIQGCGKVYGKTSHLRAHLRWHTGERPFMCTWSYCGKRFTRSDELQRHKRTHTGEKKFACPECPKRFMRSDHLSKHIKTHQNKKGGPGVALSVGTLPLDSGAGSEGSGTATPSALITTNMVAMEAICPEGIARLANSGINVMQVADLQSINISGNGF

Take `C=CCc1ccccc1O`: the call in experiment [1], in experiment [2], in experiment [3], in experiment [4], in [5] and in [6] was inactive. The molecule was called inactive in experiment [8], in experiment [9], in experiment [10], in experiment [11], in experiment [12] and in experiment [13]. Besides, the result in experiment [14] and in experiment [15] was inactive. Moreover, the AC50 (as a rule, the concentration giving half of the maximal activity seen) in experiment [7] was 29.3 µM (active).

As to `O=c1nc(O)n(Cl)c(=O)n1Cl`, the molecule was classed as inactive in experiment [1], in experiment [2], in experiment [3], in experiment [4], in experiment [5] and in experiment [6]. Also, the result in [7], in experiment [10], in [16], in experiment [11], in experiment [12] and in [14] was inactive.

In the case of `CCC[N+](CCC)(CCC)CCC`, the result in experiment [1], in [2], in [3], in [4], in experiment [6] and in experiment [17] was inactive. Moreover, the molecule was called inactive in [7], in experiment [18], in experiment [8], in experiment [9], in [10] and in [16]. The outcome in [11], in experiment [12], in experiment [13], in experiment [14] and in experiment [19] was inactive.

Turning to `C[N+](C)(C)Cc1ccccc1`, the molecule was classed as inactive in experiment [1], in experiment [2], in experiment [3], in [4], in [5] and in experiment [6]. Also, the call in experiment [17], in experiment [7], in experiment [9], in experiment [10], in experiment [16] and in [11] was inactive. Moreover, the molecule was called inactive in experiment [12], in experiment [13], in experiment [14] and in experiment [15].

With `CCCCCCCCCCCCCl`, the outcome in experiment [1], in experiment [2], in experiment [3], in experiment [4], in [5] and in experiment [6] was inactive. Further, the result in experiment [7], in [18], in experiment [8], in experiment [9], in experiment [10] and in experiment [16] was inactive. The call in [11], in experiment [12], in experiment [14], in experiment [19] and in experiment [15] was inactive.

Regarding `CCCCC(CC)COC(=O)Cl` (centres undefined), the molecule was classed as inactive in experiment [1], in experiment [2], in [3], in experiment [4], in [5] and in experiment [6]. In addition, the molecule was called inactive in experiment [17], in [7], in [10], in experiment [16], in experiment [11] and in experiment [12]. For the same molecule, the molecule was classed as inactive in experiment [14], in experiment [19] and in experiment [15].

With `Cc1cc(C)cc(C)c1`, the molecule was called inactive in experiment [1], in experiment [2], in [3], in [4], in experiment [5] and in experiment [6]. Further, the call in [17], in experiment [7], in experiment [8], in [9], in [10] and in experiment [11] was inactive. The outcome in [12], in [13], in experiment [14], in experiment [19] and in experiment [15] was inactive.

On to `Cc1cccc(C)c1NC(=O)CN1CCCC1=O`, for which the call in experiment [1], in experiment [2], in experiment [3], in [4], in experiment [6] and in experiment [17] was inactive. Besides, the result in [18], in [8], in experiment [10], in experiment [16], in experiment [11] and in experiment [12] was inactive. In addition, the outcome in experiment [13], in [14] and in experiment [19] was inactive.
